T cruzi growth-1: inhibitors of T. cruzi proliferation. T. cruzi beta-gal in NIH3T3, GalScreen luminescence, 90 h. inhibition, % at 8.34 µM. hit rate 5.9% among 77,000. AID 624255;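 active means mean inhibition above about 93%, with at least 55% of replicates each passing it, limit read from the data, passing the limit was not always enough; inconclusive means only one of those two conditions holds; inactive means neither condition holds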
Pf Dd2 inh: P. falciparum Dd2 growth inhibition. activity change, % at 10 µM. SYBR Green, 72 h; stronger effect = lower value. AID 1159554. hit rate 2.3% among 94,000; in the data active means activity change below about -80%; inconclusive means no clear call, values can overlap the other calls
C diff HTS: inhibitors of Clostridium difficile growth | hit rate 0.25% among 86,000 | Clostridium difficile clinical isolate growth, OD600, 24 h; stronger effect = lower value | growth activity, negative = inhibition, % at 16 µg/mL (by protocol);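 active means mean growth activity at or below -80% and every replicate also at or below -80%; inconclusive means mean at or below -80% but some replicate above -80%; inactive means mean growth activity above -80%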;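 further: 0% = DMSO wells and -100% = levofloxacin 16 µg/mL wells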
T cruzi growth-2: blocks T. cruzi growth in NIH3T3 host cells; T. cruzi beta-gal in NIH3T3, GalScreen luminescence, 90 h; hit rate 72% among 5,600; shares compounds with T cruzi growth-1; inhibition, % at 8.35 µM;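 active means mean replicate inhibition above about 95% and at least 55% of replicates individually reaching it, limit read from the data; inconclusive means only one of the two criteria is met; inactive means neither criterion is met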
T cruzi growth-3: Trypanosoma cruzi proliferation inhibition. shares compounds with T cruzi growth-1. T. cruzi beta-gal in NIH3T3, GalScreen luminescence, 90 h. inhibition, % at 2.09 µM. hit rate 21% among 5,600;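 active means mean inhibition above about 95%, with at least 55% of replicates also reaching it, limit read from the data; inconclusive means meets just one of the two conditions; inactive means meets neither condition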;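 further: plate controls were neutral control median for no effect and positive control median for full effect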
NIH3T3 tox: NIH/3T3 (mouse) viability loss | NIH/3T3 viability, CellTiter-Glo ATP luminescence, 90 h | cytotoxicity (signal decrease), % at 8.35 µM | AID 651742 | hit rate 14% among 5,600 | shares compounds with T cruzi growth-1;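 active means mean signal decrease across replicates above about 35% based on untreated-well scatter, with enough replicates individually passing, limit read from the data; inconclusive means no rule stated though some were filed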;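 further: 0% = median of neutral control wells and 100% = median of positive control wells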
3T3 cytotox 2: NIH/3T3 (mouse) viability loss; shares compounds with T cruzi growth-1; NIH/3T3 viability, CellTiter-Glo ATP luminescence, 90 h; inhibition, % at 24.9 µM; hit rate 56% among 5,600;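 active means mean loss of cell viability signal at or above a set limit, and enough replicates individually reaching it; inconclusive means meets only the mean limit or only the replicate share; inactive means meets neither condition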;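 further: 0% = median of neutral control wells and 100% = median of positive control wells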
* marks the source's active call; other numbers are inactive results. Hits are enriched below; roughly 6.7% of the tested compounds scored in any of these assays.

Results for O=C(C[C@@H]1C[C@H]2c3cc(NC(=O)C4CCOCC4)ccc3O[C@H]2[C@H](CO)O1)NCc1ccc(Oc2ccccc2)cc1 ?
T cruzi growth-1: 142*; Pf Dd2 inh: -68; T cruzi growth-2: -3; T cruzi growth-3: 7; NIH3T3 tox: 2; 3T3 cytotox 2: -6

What do the screens show for `C[C@@H]1CCCCO[C@H](CN(C)CC2CCCCC2)[C@@H](C)CN([C@H](C)CO)C(=O)c2cc(NC(=O)Nc3cccc4ccccc34)ccc2O1`?
T cruzi growth-1: 104; Pf Dd2 inh: -71; C diff HTS: 11

Results for C[C@@H]1CN([C@H](C)CO)S(=O)(=O)c2ccc(C#CCN(C)C)cc2O[C@H]1CN(C)Cc1ccccc1 ?
T cruzi growth-1: 107*; Pf Dd2 inh: -58; C diff HTS: -2; T cruzi growth-2: 97*; T cruzi growth-3: 84; NIH3T3 tox: 45*; 3T3 cytotox 2: 104*

Results for C[C@H]1CN([C@@H](C)CO)C(=O)Cc2cc(NS(=O)(=O)c3ccc(Cl)cc3)ccc2O[C@H]1CN(C)S(=O)(=O)c1ccc(Cl)cc1 ?
T cruzi growth-1: 61; Pf Dd2 inh: -74; C diff HTS: 18

How did C[C@H](CO)N1C[C@H](C)[C@H](CN(C)S(=O)(=O)c2ccc(F)cc2)Oc2ccc(NC(=O)CCCN(C)C)cc2C1=O do in these assays?
T cruzi growth-1: -17; Pf Dd2 inh: -11; C diff HTS: -3

Results for COc1cccc(NC(=O)N2CC3(C2)[C@H](c2ccccc2)[C@@H](CO)N3C(C)=O)c1 ?
Pf Dd2 inh: 14; C diff HTS: 3

Results for C[C@@H]1CN([C@@H](C)CO)C(=O)Cc2cc(NC(=O)CCC(F)(F)F)ccc2O[C@H]1CN(C)S(=O)(=O)c1ccc(Cl)cc1 ?
T cruzi growth-1: 20; Pf Dd2 inh: -37; C diff HTS: -9

How did COc1ccc(NC(=O)N(C)C[C@H]2OCCCC[C@H](C)Oc3ccc(NS(=O)(=O)c4ccc(C)cc4)cc3C(=O)N([C@H](C)CO)C[C@@H]2C)cc1 do in these assays?
T cruzi growth-1: 20; Pf Dd2 inh: -45

Results for CS(=O)(=O)Nc1ccc2c(c1)[C@H]1C[C@H](CC(=O)NC3CCCCC3)O[C@@H](CO)[C@H]1O2 ?
T cruzi growth-1: -16; Pf Dd2 inh: 14

What do the screens show for `CC(C)CC#Cc1ccc2c(c1)O[C@@H](CN(C)C(=O)Cc1ccccc1)[C@H](C)CN([C@@H](C)CO)S2(=O)=O`?
T cruzi growth-1: 129*; Pf Dd2 inh: -73; C diff HTS: -8; T cruzi growth-2: 97*; T cruzi growth-3: 103*; NIH3T3 tox: 13; 3T3 cytotox 2: 104*

What do the screens show for `C/C=C/c1ccc2c(c1)O[C@@H](CN(C)C(=O)c1ccccc1)[C@H](C)CN([C@H](C)CO)S2(=O)=O`?
Pf Dd2 inh: -16; C diff HTS: 5

Results for CN(C)C(=O)[C@@H]1[C@@H](CO)[C@@H]2Cn3c(ccc(-c4cccnc4)c3=O)[C@H]1N2C(=O)NC1CCCC1 ?
T cruzi growth-1: 8; Pf Dd2 inh: 12; C diff HTS: -3

Results for COc1ccccc1-c1cnc2c(c1)C(=O)N([C@H](C)CO)C[C@@H](C)[C@H](CN(C)C(C)=O)O2 ?
T cruzi growth-1: 9; Pf Dd2 inh: 35; C diff HTS: -3

What do the screens show for `C[C@@H]1CN([C@@H](C)CO)S(=O)(=O)c2ccc(C3=CCCC3)cc2O[C@@H]1CN(C)S(=O)(=O)c1ccc(F)cc1`?
T cruzi growth-1: 119*; Pf Dd2 inh: -13; C diff HTS: 5; T cruzi growth-2: 106*; T cruzi growth-3: 75; NIH3T3 tox: 29; 3T3 cytotox 2: 31*

How did C/C=C/c1ccc2c(c1)O[C@@H](CN(C)Cc1ccncc1)[C@@H](C)CN([C@@H](C)CO)S2(=O)=O do in these assays?
T cruzi growth-1: 109*; Pf Dd2 inh: -42; C diff HTS: -2; T cruzi growth-2: 96*; T cruzi growth-3: 101*; NIH3T3 tox: 33; 3T3 cytotox 2: 29*

How did Cc1noc(C)c1NC(=O)Nc1ccc2c(c1)CC(=O)N([C@H](C)CO)C[C@@H](C)[C@H](CN(C)Cc1ccc(-c3ccccc3)cc1)O2 do in these assays?
T cruzi growth-1: -67; Pf Dd2 inh: 11; C diff HTS: -6

Results for COc1ccc(-c2ccc3c(c2)O[C@H](CN(C)Cc2cccnc2)[C@H](C)CN([C@@H](C)CO)S3(=O)=O)cc1 ?
Pf Dd2 inh: -28; C diff HTS: -7

What do the screens show for `Cc1ccc(-c2ccc([C@H]3[C@@H](CO)N4CCCCN(C(=O)Nc5cccc(F)c5)C[C@@H]34)cc2)cc1`?
T cruzi growth-1: 94; Pf Dd2 inh: 21; C diff HTS: 16

Results for COCC#Cc1ccc([C@H]2[C@@H](CO)N3CCCCN(Cc4cncnc4)C[C@@H]23)cc1 ?
T cruzi growth-1: 108*; Pf Dd2 inh: 13; C diff HTS: -2; T cruzi growth-2: 92; T cruzi growth-3: 61; NIH3T3 tox: 6; 3T3 cytotox 2: 13

How did O=C(C[C@H]1CC[C@@H]2[C@H](COC[C@@H](O)CN2C(=O)c2ccncc2)O1)NCc1cccc(F)c1 do in these assays?
T cruzi growth-1: -54; C diff HTS: 1

Results for Cc1noc(C)c1NC(=O)N(C)C[C@@H]1Oc2ccc(NC(=O)Nc3cccc4ccccc34)cc2CC(=O)N([C@@H](C)CO)C[C@@H]1C ?
T cruzi growth-1: -8; Pf Dd2 inh: -11; C diff HTS: 2

What do the screens show for `C[C@@H]1CN([C@@H](C)CO)C(=O)c2cc(NC(=O)c3ccncc3)ccc2O[C@@H](C)CCCCO[C@@H]1CN(C)Cc1ccc(C(F)(F)F)cc1`?
T cruzi growth-1: 51; Pf Dd2 inh: -14; C diff HTS: 2

Results for COc1ccc(NC(=O)Nc2ccc3c(c2)C(=O)N([C@@H](C)CO)C[C@H](C)[C@@H](CN(C)S(=O)(=O)c2c(C)noc2C)OCCCC[C@H](C)O3)cc1 ?
T cruzi growth-1: 107*; Pf Dd2 inh: -83*; C diff HTS: -5; T cruzi growth-2: 102*; T cruzi growth-3: -8; NIH3T3 tox: -12; 3T3 cytotox 2: -7

Results for Cc1noc(C)c1NC(=O)Nc1ccc2c(c1)C(=O)N([C@H](C)CO)C[C@H](C)[C@H](CN(C)CC1CC1)OCCCC[C@H](C)O2 ?
T cruzi growth-1: 30; Pf Dd2 inh: 45; C diff HTS: -3

How did O=C(C1CCCCC1)N1CC[C@@H]2[C@@H](CO)Nc3ccc(C#Cc4ccc(F)cc4)cc3[C@@H]21 do in these assays?
Pf Dd2 inh: -70; C diff HTS: 42
